The whole screen tested about 6,700 compounds, of which about 20 (0.3%) were called active. For the sample, actives were picked, then their nearest neighbours and some compounds at random. A number with no mark means an inactive call.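 How the source made its calls: active means mean percent activation in the counterscreen above 29.09%; inactive means the rest.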

The experiment deals with Glucose-dependent insulinotropic receptor (Homo sapiens) (UniProt Q8TDV5). The experiment in a line: GPR119 activators in beta-arrestin cells, counter-screen for GPR151 activator project, cell-based, PathHunter beta-arrestin, luminescence, triplicate (AID 1508611).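 Further: counterscreen on off-target GPR119 to flag nonselective hits from the GPR151 activator screen.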 The settings on record: 90 min, at 11.2 µM, active compounds read high, 0 = compound-well median, 100 = enzyme-acceptor control. Background: A counterscreen serves to expose hits that act by an unwanted route or on another target.
Chain of Glucose-dependent insulinotropic receptor (Homo sapiens) (Q8TDV5 whole entry, looked up): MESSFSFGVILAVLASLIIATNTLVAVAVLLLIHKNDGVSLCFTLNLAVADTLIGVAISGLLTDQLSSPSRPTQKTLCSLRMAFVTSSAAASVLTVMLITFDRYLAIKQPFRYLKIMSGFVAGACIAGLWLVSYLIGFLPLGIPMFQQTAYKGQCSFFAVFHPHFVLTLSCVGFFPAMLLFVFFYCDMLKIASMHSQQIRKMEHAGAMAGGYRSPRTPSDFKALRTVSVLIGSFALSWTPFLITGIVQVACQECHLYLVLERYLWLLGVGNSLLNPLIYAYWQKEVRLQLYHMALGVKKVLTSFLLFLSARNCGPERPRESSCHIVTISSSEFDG
`O=C(N/N=C/c1cccc(Cl)c1Cl)c1cccs1`: the activation is -19.1%. In the case of `Cc1cc(N2CCOCC2)ccc1C=C1C(=O)c2ccccc2C1=O` it was 1.45%; in that of `CC(C)CNc1nc2c(c(=O)[nH]c(=O)n2C)n1CC(C)O` (stereo not given), 5.13%; in that of `COCCNC(=O)c1cc2c(=O)n3ccccc3nc2n(CCc2ccccc2)c1=N`, 3.06%.

Turning to `C=CCN(c1ccc(C(=O)Nc2ccc(OCc3ccccc3)cc2)cc1)S(C)(=O)=O`, the activation was -10.1%. `CCN(CC)C(=O)C1CCCN(c2cccc(C(=O)NCCc3ccc(OC)cc3)n2)C1` (stereo not given): the activation was -12.6%. As for `CN(CC(=O)Nc1cccc2c1CCCC2)S(=O)(=O)c1ccc(Cl)cc1`, the activation is -16%.

On to `CC(C)(C)C1(O)CCN2C[C@H]3c4ccccc4CCc4cccc(c43)[C@@H]2C1` (stereo not given in full), for which the activation was 2.66%.

In the case of `COc1cc(C(C)=Nc2c(C)n(C)n(-c3ccccc3)c2=O)cc(O)c1OC`, the activation was 3.69%. Next, `CCCOC(=O)C1=C(C)NC(=O)NC1c1ccc(Br)cc1` (stereo not given): -8.21%; `CCOC(=O)C1=C(CC)OC(N)=C(C#N)C1c1ccc(C(F)(F)F)cc1` (stereo not given): -9.1%. Take `O=C(N/N=C/c1cc(Cl)ccc1O)c1cc(-c2ccccc2)n[nH]1`: the activation is -13.8%. As to `O=C(COc1ccc([N+](=O)[O-])cc1)Nc1ccc2oc(-c3cccc(F)c3)nc2c1`, the activation is -7.11%. Next, `C=CCN1C(=O)CC(C(=O)OC)C12CCN(C1CCN(C(=O)OCC)CC1)CC2` (stereo not given): -5.11%. Next, `Cc1ccc(N2C(=O)CC(N3CCN(Cc4ccc(Cl)cc4)CC3)C2=O)cc1Cl` (stereo not given): 6.82%. In the case of `O=C(COc1ccc(CO)cc1)Nc1ccc(Cl)c(Cl)c1` it was -3.53%; in that of `CC(C)n1c(=O)[nH]c2c(C(N)=O)nc(-c3ccc(-c4ccccc4)cc3)nc21`, 8.53%; in that of `CCc1ccc(NS(=O)(=O)c2ccc(Cl)cc2)cc1`, 1.55%. On to `COc1ccc(C(=O)Nc2sc3c(c2C(N)=O)CCCC3)cc1`, for which the activation is -10%.

For the compound `COc1ccc(Br)cc1C(=O)NCC1COc2ccccc2O1` (stereo not given), the activation is -9.64%. Next, `COc1ccc(NC(=S)N2CCN(S(=O)(=O)c3ccc(F)cc3)CC2)c(OC)c1`: -3.67%. For the compound `Cc1ccc(NCC(=O)N/N=C\c2ccc(I)o2)cc1`, the activation was -0.01%. On to `C=CCn1c(=O)c2ccc(C(=O)NCc3ccc4c(c3)OCO4)cc2n(CC(N)=O)c1=O`, for which the activation was 5.23%.

For `CSc1nc(N)nc2nc[nH]c12`, the activation is -1.61%. In the case of `COc1ccc(Nc2nc(-c3ccc(F)cc3)cs2)c(OC)c1` it was 5.77%.

The record behind these values is PubChem BioAssay AID1508611 (The Scripps Research Institute Molecular Screening Center, 2020).
